These results are taken from PubChem BioAssay (NCI).

Test systems include HCT-15 colon; HT29 colon; SNB-75 CNS; SNB-19 CNS; U251 CNS; PC-3 prostate; SK-MEL-5 melanoma; UACC-62 melanoma; LOX IMVI melanoma; SK-MEL-28 melanoma.
Test in all cases: NCI-60 one-dose screen, 48 h (100 = growth as untreated, 0 = no growth, -100 = all killed)
Common to all, as to conditions: 10 µM unless noted

The panel holds about 83,000 compounds, 20% with a hit somewhere; the sample as a whole holds those more often.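 How to read the values: 0–100, growth inhibition (40 = 60% inhibited); 0, no net growth; -100 to 0, cell death (-40 = 40% of starting cells died; -100 = all dead).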 Values without a mark were called inactive. The source made the active and inactive calls. Rule for the calls: active = growth percent below 10; inactive = the rest.

For `CC(=O)Nc1c(Br)cc2c(c1Br)Cc1cc(Br)ccc1-2`, the growth with HCT-15 colon was 91.7%; in the assay with HT29 colon, 52.8%; in the assay on SNB-75 CNS, 74.3%; in the assay on SNB-19 CNS it was 79.4%; in the assay on U251 CNS, 12.8%; with PC-3 prostate, 67.8%. The growth with SK-MEL-5 melanoma was 88.2%; in the assay with UACC-62 melanoma, 72.2%; in the assay on LOX IMVI melanoma it was 20.7%; in the assay on SK-MEL-28 melanoma it was 98.3%.
Regarding `COc1cnc2c(c1)C(=O)c1c-2n(CCCN2CCCC2)c(=O)c2cc(Cl)ccc12`, the growth in the assay with HCT-15 colon was 39.4%; in the assay on HT29 colon it was -72.8% (active); with SNB-75 CNS, 19.2%; with SNB-19 CNS, 28.7%; in the assay on U251 CNS, 20.1%; with PC-3 prostate, 20.4%. For the same compound, the growth is 14.7% with SK-MEL-5 melanoma, 21.1% in the assay on UACC-62 melanoma, 12.5% in the assay with LOX IMVI melanoma and 85.1% with SK-MEL-28 melanoma.
As to `CCCCCCCCCCCC1=NC(C)(C)CN1C(C)C`, the growth is 11.8% in the assay with HCT-15 colon; 0.372% (active) in the assay on HT29 colon; 52% in the assay on SNB-75 CNS; 86.7% in the assay on SNB-19 CNS; 37% in the assay on U251 CNS; 34.6% in the assay on PC-3 prostate. Besides, the growth is -24.7% (active) with SK-MEL-5 melanoma, -51.3% (active) with UACC-62 melanoma, 34.6% with LOX IMVI melanoma and -54.7% (active) with SK-MEL-28 melanoma.
For the compound `Cc1ccccc1C1CC(=O)c2ccccc2C1C` (stereo not given), the growth in the assay on HCT-15 colon is 96.9%; in the assay on HT29 colon, 100%; in the assay on SNB-75 CNS, 85%; in the assay with SNB-19 CNS, 94.5%; with U251 CNS it was 88.5%; with PC-3 prostate, 99.4%. The growth was 105% with SK-MEL-5 melanoma, 87.4% with UACC-62 melanoma, 100% in the assay with LOX IMVI melanoma and 107% in the assay with SK-MEL-28 melanoma.
Regarding `Cc1nc(N)nc2c1CCC(Nc1ccccc1)S2` (stereo not given), the growth was 100% in the assay on HCT-15 colon; 104% with HT29 colon; 98.3% with SNB-75 CNS; 111% in the assay on SNB-19 CNS; 103% with U251 CNS; 90.6% in the assay with PC-3 prostate. The growth in the assay with SK-MEL-5 melanoma is 99.1%; with UACC-62 melanoma, 108%; in the assay on LOX IMVI melanoma, 97%; in the assay with SK-MEL-28 melanoma, 114%.
For `C#CCNc1nc(NCCNC(=O)CCl)nc(N(C)CCCCc2ccccc2)n1`, the growth is 92.4% in the assay with HCT-15 colon; 109% in the assay with HT29 colon; 104% in the assay with SNB-75 CNS; 99.3% in the assay on SNB-19 CNS; 98.6% in the assay with U251 CNS; 107% in the assay with PC-3 prostate. For the same compound, the growth in the assay on SK-MEL-5 melanoma is 53.8%; in the assay with UACC-62 melanoma it was 91.7%; in the assay with LOX IMVI melanoma, -12.5% (active); in the assay on SK-MEL-28 melanoma, 104%.
For `O=C(NO)c1ccc(CNc2cccc3nc(C4CC4)n(-c4ccccc4)c(=O)c23)cc1`, the growth is 7.98% (active) in the assay on HCT-15 colon; 24.8% with HT29 colon; 33% in the assay with SNB-75 CNS; 25.9% with SNB-19 CNS; -7.99% (active) in the assay with U251 CNS; -47% (active) in the assay on PC-3 prostate. Further, the growth was 2.95% (active) with SK-MEL-5 melanoma, -22.2% (active) with UACC-62 melanoma, -34.9% (active) in the assay on LOX IMVI melanoma and 9.83% (active) in the assay with SK-MEL-28 melanoma.
Consider `CC(=O)C1CCC2C3CC(C)=C4CC(O)CCC4(C)C3CCC12C` (stereo not given), for which the growth in the assay with HCT-15 colon was 100%; in the assay with HT29 colon, 96.4%; in the assay on SNB-75 CNS, 100%; in the assay on SNB-19 CNS it was 97.5%; with U251 CNS, 97.5%; in the assay on PC-3 prostate, 88.2%. Besides, the growth in the assay with SK-MEL-5 melanoma was 99.4%; in the assay with UACC-62 melanoma it was 91.6%; in the assay on LOX IMVI melanoma it was 92.1%; in the assay on SK-MEL-28 melanoma it was 105%.
As to `COc1ccccc1-[n+]1cc(-c2ccc(-c3ccccc3)cc2)n2c1CCCCC2`, the growth is 66% in the assay on HCT-15 colon; 1.07% (active) with HT29 colon; 16% with SNB-75 CNS; 11.7% in the assay on SNB-19 CNS; 10.6% with U251 CNS; 1.3% (active) with PC-3 prostate. Moreover, the growth with SK-MEL-5 melanoma was -78.8% (active); in the assay with UACC-62 melanoma it was 2.5% (active); in the assay on LOX IMVI melanoma it was 11.3%; with SK-MEL-28 melanoma, 27.8%.
`O=C1SCN(Cc2ccccc2)CN1Cc1ccccc1`: the growth is 98% in the assay with HCT-15 colon; 90.4% in the assay with HT29 colon; 91% in the assay with SNB-75 CNS; 108% in the assay with SNB-19 CNS; 99.5% in the assay with U251 CNS; 86.3% with PC-3 prostate. For the same compound, the growth in the assay with SK-MEL-5 melanoma was 92.8%; in the assay on UACC-62 melanoma, 89.6%; in the assay on LOX IMVI melanoma, 70.2%; in the assay on SK-MEL-28 melanoma, 111%.
As for `CC1(C)CN(CCNc2nccc(-c3c(-c4cccc(O)c4)nc4sccn34)n2)S(=O)(=O)N1`, the growth with HCT-15 colon is 95.7%; in the assay with HT29 colon it was 54.4%; in the assay on SNB-75 CNS, 30.5%; in the assay on SNB-19 CNS, 87.8%; with U251 CNS, 74%; with PC-3 prostate it was 50.8%. The growth was 58.4% in the assay with SK-MEL-5 melanoma, -8.38% (active) in the assay with UACC-62 melanoma, 18.2% in the assay with LOX IMVI melanoma and 20.1% with SK-MEL-28 melanoma.
Take `C=C1C(=O)O[C@H]2[C@H]1CC/C(COC(=O)NCc1c[nH]c3ccc(OC)cc13)=C\CC[C@@]1(C)O[C@@H]21`: the growth with HCT-15 colon was -26.1% (active); in the assay on HT29 colon, -53.2% (active); with SNB-75 CNS, 63.2%; in the assay on SNB-19 CNS, 64.4%; in the assay on U251 CNS it was 9.85% (active); with PC-3 prostate, -2.65% (active). In addition, the growth is 15.1% in the assay on SK-MEL-5 melanoma, -31.6% (active) in the assay on UACC-62 melanoma, -59.6% (active) in the assay on LOX IMVI melanoma and -23.9% (active) in the assay with SK-MEL-28 melanoma.
As for `O=[N+]([O-])c1ccc(N=Nc2c(NNc3ccc([N+](=O)[O-])cn3)cc(S(=O)(=O)O)c3ccccc23)nc1`, the growth in the assay on HCT-15 colon was 68.7%; with HT29 colon it was 40.8%; with SNB-75 CNS it was 91.9%; in the assay on SNB-19 CNS it was 95.6%; in the assay on U251 CNS, 68.7%; in the assay on PC-3 prostate it was 67.7%. Besides, the growth in the assay with SK-MEL-5 melanoma is 92%; in the assay with UACC-62 melanoma it was 86.4%; in the assay with LOX IMVI melanoma, 57.9%; in the assay on SK-MEL-28 melanoma it was 104%.
As to `Clc1ccccc1CNc1c2ccccc2nc2ccccc12`, the growth with HCT-15 colon was 13.6%; with HT29 colon it was 5.54% (active); with SNB-75 CNS, 43.1%; in the assay on SNB-19 CNS, 25.8%; in the assay on U251 CNS, 23.2%; in the assay with PC-3 prostate it was 17.1%. For the same compound, the growth was 41.8% in the assay with SK-MEL-5 melanoma, 41% with UACC-62 melanoma, 4.83% (active) with LOX IMVI melanoma and 50.5% in the assay on SK-MEL-28 melanoma.
Consider `COc1cc(C2CC(c3ccccc3)=NN2C=O)ccc1Oc1ccnc2cc(Cl)ccc12` (stereo not given), for which the growth is 59.3% with HCT-15 colon; 75.9% with HT29 colon; 69.9% in the assay on SNB-75 CNS; 71.2% in the assay with SNB-19 CNS; 88.6% in the assay with U251 CNS; 31.4% in the assay with PC-3 prostate. Besides, the growth in the assay on SK-MEL-5 melanoma was 1.25% (active); in the assay on UACC-62 melanoma, 54.3%; in the assay on LOX IMVI melanoma it was 56.6%; with SK-MEL-28 melanoma, 75.9%.
For the compound `ClC1=NC(Cl)C(Cl)=N/C1=N\c1ncn[nH]1` (stereo not given), the growth in the assay with HCT-15 colon was -71.9% (active); in the assay on HT29 colon, -62.8% (active); in the assay with SNB-75 CNS, 68.9%; in the assay on SNB-19 CNS, 111%; in the assay with U251 CNS, -50.5% (active); in the assay with PC-3 prostate, 20.3%. The growth in the assay with SK-MEL-5 melanoma is 74.1%; in the assay with UACC-62 melanoma it was 83.6%; in the assay with LOX IMVI melanoma, -50.7% (active); in the assay with SK-MEL-28 melanoma it was 15.1%.
With `CCOC(=O)c1ccc2c(c1)nc(-c1ccc(Cl)cc1)n2-c1cc(C(C)(C)C)[nH]n1`, the growth with HCT-15 colon is 20.2%; in the assay on HT29 colon it was 18.5%; in the assay with SNB-75 CNS, 18.2%; with SNB-19 CNS, 48%; with U251 CNS, 33.6%; with PC-3 prostate it was 48.7%. For the same compound, the growth in the assay with SK-MEL-5 melanoma is 0.494% (active); with UACC-62 melanoma, 25.5%; in the assay on LOX IMVI melanoma, 27.8%; in the assay on SK-MEL-28 melanoma, 36.2%.
For the compound `Oc1ccccc1-c1nnc(COc2ccc(Cl)cc2Cl)o1`, the growth in the assay on HCT-15 colon was 27.4%; in the assay on HT29 colon it was 60.3%; in the assay on SNB-75 CNS it was 86.6%; with SNB-19 CNS it was 53.5%; in the assay with U251 CNS it was 41.5%; in the assay with PC-3 prostate, 47.8%. Besides, the growth in the assay on SK-MEL-5 melanoma was 32.3%; with UACC-62 melanoma it was 25.1%; with LOX IMVI melanoma, 25.5%; in the assay with SK-MEL-28 melanoma it was 68.9%.
Take `COc1ccc(-c2cc(-c3cn(-c4cccc(Cl)c4)nc3-c3ccc(OC)cc3)[nH]c(=S)n2)cc1`: the growth in the assay on HCT-15 colon is 95.4%; in the assay on HT29 colon, 20.6%; in the assay on SNB-75 CNS, 102%; with SNB-19 CNS it was 81.6%; in the assay on U251 CNS it was 72.6%; in the assay on PC-3 prostate it was 67.3%. Further, the growth with SK-MEL-5 melanoma was 88.5%; with UACC-62 melanoma, 88%; with LOX IMVI melanoma, 7.63% (active); with SK-MEL-28 melanoma, 95.5%.
As to `COc1ccc(-c2cc(C(=O)Nc3ccc(Br)cc3)nc3[nH]c(=O)sc23)cc1`, the growth is 37% in the assay with HCT-15 colon; 50.1% in the assay with HT29 colon; 78.4% with SNB-75 CNS; 36.5% in the assay on SNB-19 CNS; 28.8% in the assay on U251 CNS; 34.8% with PC-3 prostate. Besides, the growth in the assay on SK-MEL-5 melanoma was 8.56% (active); with UACC-62 melanoma it was 8.05% (active); in the assay on LOX IMVI melanoma, 36.7%; in the assay with SK-MEL-28 melanoma, 38.5%.
